Targets with a hit are over-represented here; the source holds about 7,900 in all. About 0.6% of all pairs of compound and target were hits.
Key:
Test in all cases: log2 fold change, soluble protein after heating vs DMSO (PISA); higher = thermal stabilisation; K562 cells, 10 uM, 30 min; active = over 0.2 and 3.5 SD of the protein, either way, in both replicates (recomputed)
[1] = compound: CC[C@@H]1C(=O)N(C)c2cnc(Nc3ccc(C(=O)NC4CCN(C)CC4)cc3OC)nc2N1C1CCCC1
Method in brief: (§1)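 Soluble protein was defined as the supernatant after 21,000xg for 90 min. It came from K562 cells at 2×10^6 cells/mL given 10 μM compound for 30 min, heated in aliquots for 3 min across 48°C-58°C, pooled, and extracted in PBS with 0.5% NP-40 at 4°C, and was quantified by TMTpro 16plex LC-MS/MS with equalised channel sums. Thermal stability against control samples, from duplicates, is reported as log2 fold change.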

volasertib = compound: CC[C@@H]1C(=O)N(C)c2cnc(Nc3ccc(C(=O)N[C@H]4CC[C@H](N5CCN(CC6CC6)CC5)CC4)cc3OC)nc2N1C(C)C [volasertib]
Method in brief: as §1

[2] = compound: CC[C@H](C)N1C=C(C2=C(C=C(C=C21)C3=CN=C(C=C3)N4CCNCC4)C(=O)NCC5=C(C=C(NC5=O)C)C)C
Method in brief: as §1

epoxomicin = compound: CC[C@H](C)[C@@H](C(=O)N[C@@H]([C@@H](C)O)C(=O)N[C@@H](CC(C)C)C(=O)[C@]1(CO1)C)NC(=O)[C@H]([C@@H](C)CC)N(C)C(=O)C [epoxomicin]
Method in brief: as §1

[3] = compound: CCn1c(C(=O)N(C2CC2)C2CC2)cc2c3c(ncn3C)c(Nc3cc(C)n(C)n3)nc21
Method in brief: as §1

[4] = compound: CCn1cc(-c2ccnc3[nH]c(-c4cccc(CN(C)C)c4)cc23)c(-c2ccc(NC(=O)N(C)C)cc2)n1
Method in brief: as §1

[5] = compound: CN(C)CC(=O)Nc1ccc2[nH]c(=O)c3ccccc3c2c1
Method in brief: as §1

rosiglitazone = compound: CN(CCOC1=CC=C(C=C1)C[C@H]2C(=O)NC(=O)S2)C3=CC=CC=N3 (racemic) [rosiglitazone]
Method in brief: as §1

[6] = compound: CN1C2=C(C3=C1C(=O)N(N=C3)CC4=CC(=CC=C4)N)SC(=C2)S(=O)C
Method in brief: as §1

[7] = compound: CN1CCC(CNc2ccc3ncc(-c4cccc(OC(F)(F)F)c4)n3n2)CC1
Method in brief: as §1

Measured: log2 fold change

NNMT (UniProt P40261)
UniProt P40261, sequence (P40261 whole entry, looked up): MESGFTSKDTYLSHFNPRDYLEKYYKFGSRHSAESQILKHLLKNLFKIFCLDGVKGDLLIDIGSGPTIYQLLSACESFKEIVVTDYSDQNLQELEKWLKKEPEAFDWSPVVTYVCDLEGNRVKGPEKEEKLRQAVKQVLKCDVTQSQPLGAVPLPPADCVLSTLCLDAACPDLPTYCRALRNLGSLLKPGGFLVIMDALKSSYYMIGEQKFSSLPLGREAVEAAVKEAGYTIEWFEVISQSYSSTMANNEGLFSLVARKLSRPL
inactive: [1] 0.003 | volasertib -0.197 | [2] 0.023 | epoxomicin 0.039 | [3] 0.017 | [4] -0.068 | [5] -0.042 | rosiglitazone 0.007 | [6] -0.025 | [7] -0.152

OSTC (UniProt Q9NRP0)
UniProt Q9NRP0, sequence (Q9NRP0 whole entry, looked up): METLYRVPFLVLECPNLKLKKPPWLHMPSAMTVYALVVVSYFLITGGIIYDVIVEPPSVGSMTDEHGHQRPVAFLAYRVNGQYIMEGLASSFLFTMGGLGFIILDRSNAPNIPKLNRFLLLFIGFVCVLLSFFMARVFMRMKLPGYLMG
inactive: [1] -0.01 | volasertib -0.141 | [2] 0.011 | epoxomicin -0.073 | [3] 0.006 | [4] 0.039 | [5] 0.073 | rosiglitazone 0.048 | [6] -0.129 | [7] -0.053

MMS19 isoform 8 (UniProt Q96T76)
active: volasertib -0.43
inactive: [1] -0.102 | [2] 0.075 | epoxomicin 0.013 | [3] -0.009 | [4] -0.052 | [5] 0.11 | rosiglitazone 0.076 | [6] 0.051 | [7] -0.085

NECTIN2 (UniProt Q92692)
inactive: [1] 0.071 | volasertib 0.029 | [2] -0.003 | epoxomicin 0.02 | [3] 0.018 | [4] -0.044 | [5] -0.028 | rosiglitazone -0.023 | [6] -0.063 | [7] 0.138

OTULIN (UniProt Q96BN8)
UniProt Q96BN8, sequence (Q96BN8 whole entry, looked up): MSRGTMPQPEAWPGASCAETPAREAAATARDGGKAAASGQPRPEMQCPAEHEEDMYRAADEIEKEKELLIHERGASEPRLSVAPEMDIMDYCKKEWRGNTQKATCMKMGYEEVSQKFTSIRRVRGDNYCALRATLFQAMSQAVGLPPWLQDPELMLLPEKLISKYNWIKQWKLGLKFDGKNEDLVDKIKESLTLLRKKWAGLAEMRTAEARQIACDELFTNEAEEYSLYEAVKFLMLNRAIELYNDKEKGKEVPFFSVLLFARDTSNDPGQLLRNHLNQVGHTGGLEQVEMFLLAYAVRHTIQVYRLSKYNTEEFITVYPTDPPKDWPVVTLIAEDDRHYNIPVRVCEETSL
inactive: [1] 0.045 | volasertib -0.331 | [2] 0.074 | epoxomicin 0.037 | [3] -0.093 | [4] -0.084 | [5] 0.054 | rosiglitazone 0.051 | [6] 0.015 | [7] -0.226

MRPS22 (UniProt P82650)
inactive: [1] 0.007 | volasertib -0.05 | [2] 0.125 | epoxomicin 0.004 | [3] -0.03 | [4] -0.068 | [5] 0.004 | rosiglitazone -0.006 | [6] 0.084 | [7] 0.103

PAAF1 (UniProt Q9BRP4)
active: epoxomicin -0.275
inactive: [1] 0.006 | volasertib -0.034 | [2] -0.021 | [3] 0.005 | [4] -0.051 | [5] -0.009 | rosiglitazone 0.039 | [6] -0.07 | [7] -0.039

NCAPG (UniProt Q9BPX3)
UniProt Q9BPX3, sequence (Q9BPX3 whole entry, looked up): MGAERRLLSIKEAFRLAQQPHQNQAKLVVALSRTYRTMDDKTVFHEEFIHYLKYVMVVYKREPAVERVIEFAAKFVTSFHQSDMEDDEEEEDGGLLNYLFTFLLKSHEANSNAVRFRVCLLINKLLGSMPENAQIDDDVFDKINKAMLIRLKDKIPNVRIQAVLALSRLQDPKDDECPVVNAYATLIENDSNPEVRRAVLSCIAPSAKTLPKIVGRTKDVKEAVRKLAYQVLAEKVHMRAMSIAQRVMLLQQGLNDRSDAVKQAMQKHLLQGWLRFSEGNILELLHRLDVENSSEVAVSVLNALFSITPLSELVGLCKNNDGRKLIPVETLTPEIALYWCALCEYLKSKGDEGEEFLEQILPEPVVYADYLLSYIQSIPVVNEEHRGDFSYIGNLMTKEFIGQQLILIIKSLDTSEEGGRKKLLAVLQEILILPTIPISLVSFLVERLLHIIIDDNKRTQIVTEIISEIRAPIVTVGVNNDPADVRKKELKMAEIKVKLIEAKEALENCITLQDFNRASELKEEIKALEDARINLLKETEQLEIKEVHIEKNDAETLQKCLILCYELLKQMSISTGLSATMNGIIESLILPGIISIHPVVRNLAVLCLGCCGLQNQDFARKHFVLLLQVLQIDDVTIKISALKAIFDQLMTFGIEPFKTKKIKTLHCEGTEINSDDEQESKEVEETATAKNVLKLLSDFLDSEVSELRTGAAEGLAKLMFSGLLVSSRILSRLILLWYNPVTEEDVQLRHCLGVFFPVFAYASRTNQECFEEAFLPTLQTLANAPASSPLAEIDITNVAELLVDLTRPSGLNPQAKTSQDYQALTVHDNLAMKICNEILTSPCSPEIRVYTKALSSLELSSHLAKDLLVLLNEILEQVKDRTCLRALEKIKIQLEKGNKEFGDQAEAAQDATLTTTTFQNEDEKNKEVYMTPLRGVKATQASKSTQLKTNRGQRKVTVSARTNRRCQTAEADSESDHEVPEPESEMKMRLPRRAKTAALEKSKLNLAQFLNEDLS
inactive: [1] -0.105 | [2] 0.059 | epoxomicin 0.023 | [3] -0.002 | [4] 0.003 | [5] 0.04 | rosiglitazone 0.066 | [6] 0.004 | [7] 0.092
active: volasertib -0.506

MND1 (UniProt Q9BWT6)
UniProt Q9BWT6, sequence (Q9BWT6 whole entry, looked up): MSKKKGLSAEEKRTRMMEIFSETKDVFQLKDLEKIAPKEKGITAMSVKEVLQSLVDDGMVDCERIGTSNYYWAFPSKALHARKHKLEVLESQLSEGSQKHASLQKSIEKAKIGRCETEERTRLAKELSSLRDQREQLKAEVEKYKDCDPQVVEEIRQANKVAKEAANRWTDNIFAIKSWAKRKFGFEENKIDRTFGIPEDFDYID
active: [7] -0.468
inactive: [1] -0.081 | volasertib -0.175 | [2] -0.036 | epoxomicin 0.049 | [3] 0.045 | [4] -0.076 | [5] -0.015 | rosiglitazone -0.008 | [6] 0.04

MRPS35 (UniProt P82673)
inactive: [1] 0.064 | volasertib 0.014 | [2] 0.029 | epoxomicin 0.048 | [3] -0.054 | [4] -0.076 | [5] 0.027 | rosiglitazone -0.08 | [6] -0.013 | [7] -0.007

MKNK1 (UniProt Q9BUB5)
UniProt Q9BUB5, sequence (Q9BUB5 whole entry, looked up): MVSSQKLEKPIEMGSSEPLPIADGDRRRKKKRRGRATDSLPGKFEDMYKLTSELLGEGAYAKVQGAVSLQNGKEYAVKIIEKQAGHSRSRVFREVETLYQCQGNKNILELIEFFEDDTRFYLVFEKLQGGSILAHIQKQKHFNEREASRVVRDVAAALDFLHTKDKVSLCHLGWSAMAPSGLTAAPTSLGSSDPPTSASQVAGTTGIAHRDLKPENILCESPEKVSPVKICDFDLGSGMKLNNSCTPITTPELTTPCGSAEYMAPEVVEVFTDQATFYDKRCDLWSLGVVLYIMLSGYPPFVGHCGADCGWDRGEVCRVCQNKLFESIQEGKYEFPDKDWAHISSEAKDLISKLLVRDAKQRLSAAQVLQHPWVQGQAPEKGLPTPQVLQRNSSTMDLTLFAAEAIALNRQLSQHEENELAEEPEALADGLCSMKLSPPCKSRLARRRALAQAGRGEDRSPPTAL
inactive: [1] -0.148 | volasertib -0.183 | [2] -0.025 | epoxomicin 0.018 | [3] -0.023 | [4] -0.101 | [5] 0.009 | rosiglitazone 0.036 | [6] -0.095 | [7] -0.006

MSH2 (UniProt P43246)
UniProt P43246, sequence (P43246 whole entry, looked up): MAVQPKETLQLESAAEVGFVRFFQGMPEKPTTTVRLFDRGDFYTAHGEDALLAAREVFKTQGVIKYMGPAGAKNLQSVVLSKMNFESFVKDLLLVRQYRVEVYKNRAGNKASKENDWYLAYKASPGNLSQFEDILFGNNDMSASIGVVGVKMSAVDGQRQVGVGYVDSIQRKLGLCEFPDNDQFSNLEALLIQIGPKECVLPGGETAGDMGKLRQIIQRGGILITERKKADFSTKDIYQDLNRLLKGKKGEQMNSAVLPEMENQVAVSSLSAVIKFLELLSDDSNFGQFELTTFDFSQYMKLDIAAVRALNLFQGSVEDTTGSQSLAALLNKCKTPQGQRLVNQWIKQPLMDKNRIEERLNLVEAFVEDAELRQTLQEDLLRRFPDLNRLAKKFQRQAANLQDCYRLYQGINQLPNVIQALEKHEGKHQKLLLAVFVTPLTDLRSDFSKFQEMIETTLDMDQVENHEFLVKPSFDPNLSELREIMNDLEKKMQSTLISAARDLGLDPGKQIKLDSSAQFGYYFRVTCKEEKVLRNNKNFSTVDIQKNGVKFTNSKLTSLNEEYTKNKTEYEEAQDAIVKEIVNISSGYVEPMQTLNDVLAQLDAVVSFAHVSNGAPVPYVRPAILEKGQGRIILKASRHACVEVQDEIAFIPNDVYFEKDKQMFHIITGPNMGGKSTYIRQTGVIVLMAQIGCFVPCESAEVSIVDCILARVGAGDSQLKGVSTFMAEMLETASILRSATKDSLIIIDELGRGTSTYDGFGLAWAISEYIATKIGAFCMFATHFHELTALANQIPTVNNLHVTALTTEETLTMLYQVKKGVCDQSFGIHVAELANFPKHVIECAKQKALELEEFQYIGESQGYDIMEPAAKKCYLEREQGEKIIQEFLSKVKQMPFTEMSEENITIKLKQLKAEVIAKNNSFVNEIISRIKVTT
inactive: [1] -0.103 | volasertib -0.173 | [2] 0.039 | epoxomicin 0.066 | [3] -0.034 | [4] 0.036 | [5] 0.059 | rosiglitazone 0.046 | [6] -0.019 | [7] -0.067

OGFOD1 (UniProt Q8N543)
inactive: [1] 0.049 | volasertib 0.038 | [2] -0.025 | epoxomicin 0.042 | [3] 0.007 | [4] -0.013 | [5] -0.022 | rosiglitazone 0.059 | [6] -0.022 | [7] -0.051

NDUFS8 (UniProt O00217)
inactive: [1] -0.103 | volasertib -0.097 | [2] -0.005 | epoxomicin 0.039 | [3] -0.003 | [4] -0.043 | [5] 0 | rosiglitazone 0.039 | [6] -0.069
active: [7] -0.41

MTOR (UniProt P42345)
active: volasertib -0.305 | [7] -0.286
inactive: [1] -0.131 | [2] 0.04 | epoxomicin -0.021 | [3] -0.05 | [4] -0.073 | [5] 0.036 | rosiglitazone 0.058 | [6] 0.017

MRPS10 (UniProt P82664)
inactive: [1] 0.02 | volasertib 0.027 | [2] 0.088 | epoxomicin -0.022 | [3] -0.021 | [4] 0.045 | [5] 0.085 | rosiglitazone 0.003 | [6] 0.066 | [7] 0.068

NMT1 (UniProt P30419)
inactive: [1] 0.028 | volasertib -0.21 | [2] 0.036 | epoxomicin 0.014 | [3] 0.016 | [4] -0.028 | [5] -0.022 | rosiglitazone -0.073 | [6] 0.007 | [7] -0.097

NUDT1 (UniProt P36639)
inactive: [2] -0.012 | epoxomicin -0.039 | [3] -0.113 | [4] -0.19 | [5] 0.06 | rosiglitazone 0.054 | [6] -0.088 | [7] 0.157
active: [1] 0.971 | volasertib 1.35

NPC1 (UniProt O15118)
inactive: [1] -0.016 | volasertib -0.072 | [2] -0.031 | epoxomicin -0.02 | [3] 0.009 | [4] 0.005 | [5] -0.029 | rosiglitazone -0.018 | [6] 0.004 | [7] 0.012

MRPS2 (UniProt Q9Y399)
inactive: [1] -0.048 | volasertib 0.037 | [2] 0.053 | epoxomicin 0.02 | [3] -0.01 | [4] -0.045 | [5] 0.031 | rosiglitazone -0.003 | [6] 0.016 | [7] 0.044

NHLRC2 (UniProt Q8NBF2)
inactive: [1] 0.024 | volasertib 0.029 | [2] -0.026 | epoxomicin -0.06 | [3] -0.037 | [4] -0.109 | [5] 0.003 | rosiglitazone 0.01 | [6] -0.064
active: [7] -0.272

NQO1 (UniProt P15559)
UniProt P15559, sequence (P15559 whole entry, looked up): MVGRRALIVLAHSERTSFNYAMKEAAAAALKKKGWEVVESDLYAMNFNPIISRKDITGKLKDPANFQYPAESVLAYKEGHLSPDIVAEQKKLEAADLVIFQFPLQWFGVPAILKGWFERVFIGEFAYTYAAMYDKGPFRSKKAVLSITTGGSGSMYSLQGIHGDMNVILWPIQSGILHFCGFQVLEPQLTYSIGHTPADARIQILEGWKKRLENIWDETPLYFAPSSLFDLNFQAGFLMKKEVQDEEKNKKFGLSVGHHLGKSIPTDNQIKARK
inactive: [1] 0.011 | volasertib 0.057 | epoxomicin 0.083 | [3] 0.159 | [4] -0.064 | [5] -0.005 | rosiglitazone 0.013 | [7] 0.046
active: [2] 0.276 | [6] 0.356

NRDC isoform 2 (UniProt O43847)
inactive: [1] -0.18 | [2] 0.069 | epoxomicin 0.038 | [3] -0.067 | [4] -0.087 | [5] 0.055 | rosiglitazone 0.073 | [6] 0 | [7] -0.087
active: volasertib -0.371

NARS2 (UniProt Q96I59)
UniProt Q96I59, sequence (Q96I59 whole entry, looked up): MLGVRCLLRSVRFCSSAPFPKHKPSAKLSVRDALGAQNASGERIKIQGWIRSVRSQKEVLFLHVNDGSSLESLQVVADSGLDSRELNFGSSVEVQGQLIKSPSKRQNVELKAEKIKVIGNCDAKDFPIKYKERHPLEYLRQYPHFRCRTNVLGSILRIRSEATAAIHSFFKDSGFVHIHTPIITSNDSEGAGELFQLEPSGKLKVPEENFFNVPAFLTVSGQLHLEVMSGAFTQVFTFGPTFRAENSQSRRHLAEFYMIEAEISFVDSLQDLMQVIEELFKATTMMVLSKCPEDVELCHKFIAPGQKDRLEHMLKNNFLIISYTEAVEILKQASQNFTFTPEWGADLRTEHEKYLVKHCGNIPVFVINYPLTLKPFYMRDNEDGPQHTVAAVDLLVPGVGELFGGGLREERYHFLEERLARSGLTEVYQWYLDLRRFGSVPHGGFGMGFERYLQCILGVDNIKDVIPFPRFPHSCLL
inactive: [1] -0.021 | volasertib -0.043 | [2] 0.045 | epoxomicin 0.048 | [3] 0.034 | [4] -0.055 | [5] 0.001 | rosiglitazone 0.026 | [6] -0.034 | [7] -0.182

OPA1 isoform 2 (UniProt O60313)
active: [7] -0.347
inactive: [1] -0.187 | volasertib -0.264 | [2] 0.039 | epoxomicin 0.027 | [3] -0.047 | [4] -0.081 | [5] 0.023 | rosiglitazone 0.07 | [6] -0.013

NOLC1 isoform 2 (UniProt Q14978)
UniProt Q14978, sequence (Q14978 whole entry, looked up): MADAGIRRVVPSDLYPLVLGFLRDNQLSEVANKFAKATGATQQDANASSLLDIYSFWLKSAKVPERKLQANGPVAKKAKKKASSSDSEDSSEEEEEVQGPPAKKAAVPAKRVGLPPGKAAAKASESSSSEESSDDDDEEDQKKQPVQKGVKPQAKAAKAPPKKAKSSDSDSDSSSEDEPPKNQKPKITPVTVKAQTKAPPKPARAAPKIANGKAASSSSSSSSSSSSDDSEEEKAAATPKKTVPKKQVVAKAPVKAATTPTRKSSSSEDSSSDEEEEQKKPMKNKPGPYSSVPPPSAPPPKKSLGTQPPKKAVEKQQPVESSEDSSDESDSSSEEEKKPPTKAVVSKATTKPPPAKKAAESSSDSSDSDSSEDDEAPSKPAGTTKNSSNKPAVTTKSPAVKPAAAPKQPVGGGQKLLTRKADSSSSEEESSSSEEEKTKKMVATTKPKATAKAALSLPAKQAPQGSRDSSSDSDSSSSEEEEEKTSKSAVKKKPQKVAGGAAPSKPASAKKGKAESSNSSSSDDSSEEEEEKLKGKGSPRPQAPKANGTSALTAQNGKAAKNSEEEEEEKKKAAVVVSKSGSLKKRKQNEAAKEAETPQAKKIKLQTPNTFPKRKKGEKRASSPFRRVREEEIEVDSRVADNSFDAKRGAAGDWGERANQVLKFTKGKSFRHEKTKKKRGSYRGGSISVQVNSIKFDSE
inactive: [1] -0.155 | volasertib -0.024 | [2] -0.051 | epoxomicin -0.06 | [3] -0.015 | [4] 0.047 | [5] -0.048 | rosiglitazone -0.018 | [6] 0.026 | [7] -0.112

MRPL46 (UniProt Q9H2W6)
inactive: [1] 0.209 | volasertib 0.302 | [2] 0.034 | epoxomicin 0.015 | [3] 0.075 | [4] -0.04 | [5] 0.014 | rosiglitazone -0.017 | [6] 0.061 | [7] 0.12

NUMA1 (UniProt Q14980)
inactive: [1] 0.065 | volasertib 0.034 | [2] 0.039 | epoxomicin -0.044 | [3] -0.031 | [4] 0.068 | [5] 0.003 | rosiglitazone -0.035 | [6] 0.115 | [7] -0.191

PAFAH1B2 (UniProt P68402)
inactive: [1] 0.002 | volasertib 0.064 | [2] 0.036 | epoxomicin 0.102 | [3] 0.018 | [4] -0.087 | [5] -0.009 | rosiglitazone 0 | [6] -0.037 | [7] -0.016

MRPS24 (UniProt Q96EL2)
inactive: [1] -0.004 | volasertib 0.121 | [2] 0.126 | epoxomicin -0.067 | [3] -0.031 | [4] -0.095 | [5] 0 | rosiglitazone -0.026 | [6] -0.004 | [7] 0.07
